This is one part of a sample in which hits are shown more often than they occur.
Dicer inh: inhibitors of Dicer pre-microRNA processing, primary screen, biochemical, cat-ELCCA, chemiluminescence. Endoribonuclease Dicer (Homo sapiens), Q9UPY3. AID 1347074, 2019. 6% of 47,000 active. cat-ELCCA pre-miR-21 Dicer processing; hits give high values. z-score at 25 µM; in the data active = z-score above about 3, passing the limit was not always enough;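 also: plate controls were vehicle for no effect and no enzyme for full effect; higher signal means more uncleaved substrate so more Dicer inhibition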
* hit, by the source's call.

SMILES | Dicer inh
CCOC(=O)c1c(N=Cc2ccccc2[N+](=O)[O-])n[nH]c1C | 3.7*
CCOC(=O)N1CCN(CC(O)COCc2ccc3c(c2)OCO3)CC1 (configuration not stated) | 3.2*
CCOc1ccccc1C1C(C#N)=C2N=C(N)c3ccccc3N2C2=C1C(=O)CCC2 (configuration not stated) | 2.8
COc1ccc(N=C2NC(=O)CC(C(=O)Nc3ccc(Br)cc3)S2)cc1 (configuration not stated) | -0.42
Cn1ccnc1Sc1cnc(SCC(=O)c2ccc(Cl)cc2)nc1-c1ccccc1 | -1.8
CCC(NS(=O)(=O)c1ccccc1)C(=O)O (configuration not stated) | 0.71
COc1cc(-c2ccc3c(c2)OCO3)cc(=O)c2c(C)oc(C)c12 | 2.3
O=C(Nc1ccc(OCc2ccccc2)cc1)Nc1ccccc1-c1nc2ccccc2[nH]1 | -0.35
CC(=O)Nc1ccc(C(C)(C)C)cc1C#N | -0.68
Cc1cc(C)n(C2=NCCN2S(=O)(=O)c2cc(C(F)(F)F)cc(C(F)(F)F)c2)n1 | 1.1
O=c1c(F)cn(Cc2ccc(F)cc2)c(=O)n1Cc1ccc(F)cc1 | -0.72
CCn1c(=S)ccc2ccccc21 | -0.12
O=C(O)C1c2ccccc2Oc2ccccc21 | 0.95
CCC(C)OC(=O)C1=C(C)NC2=C(C(=O)CC(c3ccccc3)C2)C1c1ccc(O)cc1 (configuration not stated) | 2.7
O=C(CSc1nc2c(c(C(F)(F)F)n1)CCc1ccccc1-2)Nc1cccnc1 | 1.2
N#CC1=C(Nc2ccccc2Cl)SC(c2c(Cl)cccc2Cl)NC1=O (configuration not stated) | 1.2
Cc1ccc(C(=O)O)cc1N1C(=O)CCC1=O | 4.7*
Cc1c(OCc2ccc(Cl)c(Cl)c2)ccc(-c2ccn[nH]2)c1O | 1.3
COC(=O)c1sc(N2C(=O)c3oc4ccc(C)cc4c(=O)c3C2c2ccc(F)cc2)nc1C (configuration not stated) | 0.77
C#CCN1C(=O)C(O)(CC(=O)c2cc(C)ccc2C)c2ccccc21 (configuration not stated) | 1.1
CC(C)c1nn2c(=O)c(NC(=O)c3ccc(F)cc3)cnc2s1 | -0.02
N#C/C(=C\Nc1ccc(F)cc1F)C(=O)C1CC1 | -0.99
CC(C)(C)c1ccc(C(=O)CC2(O)C(=O)Nc3ccc(Cl)cc32)cc1 (configuration not stated) | 1.3
COCCNS(=O)(=O)c1ccc(C(=O)OC)n1C | 0.34
Cc1cc(N2C(=O)C3C4C=CC(C4)C3C2=O)no1 (configuration not stated) | 3.7*
SMILES | Dicer inh
NC(=O)c1nnn(Cc2ccc(F)cc2)c1N | -0.15
Nc1cccc(CCc2nc3cc4ccccc4cc3[nH]2)c1 | 6.9*
COc1ccc(C2CC(=O)c3cnc(N4CCN(c5ccccn5)CC4)nc3C2)cc1OC (configuration not stated) | -0.82
Cc1nn(-c2ccccc2)nc1C(=O)ONC(=O)Cc1ccccc1 | 3
C#CCC1(c2ccccc2)C(=O)c2ccccc2C1=O | 0.75
CCCCOC(=O)c1sc2scc(C)c2c1C | -0.84
C=CCN1C(=O)C2(/C(=C(/O)c3ccccc3)C(=O)C(=O)N2CCCN2CCOCC2)c2ccccc21 (configuration not stated) | 3.5*
CSC1=NC(C)(C)CCC12C=CC(=O)C=C2 | 3.2*
COC(=O)c1c(NC(=O)C2COc3ccccc3O2)sc2c1CCCC2 (configuration not stated) | 0.53
C#CCSc1n[nH]c(-c2cc(Cl)cc(Cl)c2)n1 | -1.3
COc1ccc2nc(Nc3nc4c(c(=O)[nH]3)CCCC4)nc(C)c2c1 | 0.91
Cc1ccc(/C=C/c2nn3c(-c4ccco4)nnc3s2)cc1 | 3.2*
O=C1CSCC(=O)N1c1ccccn1 | 7.8*
Cc1ccnc(NC(c2cccc(F)c2)c2ccc3ccc(C)nc3c2O)c1 (configuration not stated) | 6.1*
OCCNc1ncnc2c1oc1ccccc12 | 0.64
O=C1OC(C(=O)Nc2ccccc2Cl)Cc2ccccc21 (configuration not stated) | -0.22
CCc1cc(C(=O)c2ccc(OC)cc2)c(NC(=O)Nc2ccc(F)cc2)s1 | 0.31
CC1(CO)CSC(Nc2ccc(F)cc2)=N1 (configuration not stated) | 0.69
CCc1cccc(C)c1N=C(C#N)C1=C(O)c2ccccc2C1=O | -1.9
CCOC(=O)C1=C(c2ccccc2)N=C2SCC(=O)N2C1c1ccc(OC)cc1 (configuration not stated) | -2.9
CCOC(=O)c1cc(-c2csc(N/N=C/c3c(Cl)cccc3Cl)n2)on1 | 4.4
COc1cccc(C(Nc2cc(C)ccn2)c2ccc3cccnc3c2O)c1 (configuration not stated) | 7.7
C(=C\c1nnnn1-c1ccccc1)/NCc1ccccc1 | -0.29
CCOC(=O)NNC(=S)Nc1cccc(C)c1 | 3.8*
CCOc1cc(C2NC(=O)c3sc(=S)n(-c4ccccc4)c3N2)ccc1OC(C)=O (configuration not stated) | 1.7
SMILES | Dicer inh
NS(=O)(=O)c1ccc(CNC2CC(=O)N(c3ccc(Br)cc3)C2=O)cc1 (configuration not stated) | 22
Cc1ccccc1OC1C(=O)N(C2CCCC2)C1c1ccc2c(c1)OCO2 (configuration not stated) | 0.23
Cc1c(NC(=O)OCc2ccccc2)c(=O)n(-c2ccccc2)n1C | -0.02
COC(=O)CN(C#N)c1nc(C)cc(OC)n1 | -0.77
CCOc1ccc(/C=C/c2nc(-c3cccc(C)c3)no2)cc1OCC | 0.92
Cc1ccc(C2C(C#N)=C3N=C(N)c4ccccc4N3C3=C2C(=O)CCC3)cc1 (configuration not stated) | 2.5
O=C(CSc1nccc(C(F)(F)F)n1)Nc1ccc(Br)cc1 | -1.1
O=c1c(-c2ccccc2Cl)c(C(F)(F)F)oc2c(CN3CCCC3)c(O)ccc12 | 0.46
CCCc1cnc(N2CCN(S(=O)(=O)c3ccc(CNC(=O)c4ccccc4)s3)CC2)nc1 | 1.2
CCO/C=C1\C(=O)N(c2ccc(C)cc2)C(=O)c2cc(OC)ccc21 | 0.4
Cc1cc(NC(=O)NCc2sccc2C)c(C(F)(F)F)o1 | -2.8
C/C(=N\Nc1nc2c(c(=O)n(C)c(=O)n2C)n1Cc1ccccc1)c1ccc(Cl)cc1 | 2.8
O=C(O)CCCN1C(=O)c2cccc3cccc(c23)C1=O | 2.1
O=C1CC(c2ccc(O)cc2)Oc2cc(O)ccc21 (configuration not stated) | 4.8*
CCOCCOC(=O)C1=C(C)NC2=C(C(=O)CC(c3cccs3)C2)C1c1ccc(O)c(OC)c1 (configuration not stated) | 5*
Cc1ccc2c(c1)c1c(n2CC(O)CNCc2ccccc2)C(=O)CCC1 (configuration not stated) | -1.3
COc1ccc(C2C=C(c3ccc(Cl)cc3)NC(=O)C2C#N)cc1 (configuration not stated) | 4.4*
Cc1cc(C)nc(-n2ncc3c2CC(c2ccco2)CC3=O)n1 (configuration not stated) | 0.99
Cc1cc(C)c(NC(=O)CC#N)c(C)c1 | 1.5
O=C(Nc1c(Br)cc(Br)cc1C(=O)Nc1ccc(F)cc1)c1ccc([N+](=O)[O-])cc1 | 0.06
CCOC(=O)c1sc(NC(=O)C2CCCO2)c(C(=O)OCC)c1C (configuration not stated) | -0.87
O=C1c2oc3ccc(Br)cc3c(=O)c2C(c2cccc(O)c2)N1Cc1ccccc1 (configuration not stated) | 1.2
O=C(CSc1nc2c(c(=O)[nH]1)CSC2)c1ccc(Cl)cc1 | 1.4
COc1ccc(/C(C)=N/OC(=O)c2cc(OC)c(OC)c(OC)c2)cc1CSc1ccccn1 | -0.4
COc1ccc(C2CC(=O)C3=C(C2)NC(C)=C(C#N)C3c2ccc(F)cc2)cc1 (configuration not stated) | 4.5*
O=C(/C=C/OC(=O)c1cc(C(F)(F)F)cc(C(F)(F)F)c1)c1ccc(Cl)cc1 | 0.58
CC1CCCN(c2cc(N(C)C)c([N+](=O)[O-])cc2F)C1 (configuration not stated) | 1.5
CCC(Sc1nnc2c3ccccc3n(C)c2n1)C(=O)NC(C)c1ccccc1 (configuration not stated) | 1.1
COc1cc2c(cc1OC)CN(C(=O)CSc1nnc3ccccn13)CC2 | -0.05
